Reference: PubChem BioAssay (Tox21)
Active and inactive are the calls of the source. Entries that show only a call come without a potency. Calls come from the whole dose curve.
Potency is the fitted concentration of half-maximal effect.

These compounds were tested against Gonadotropin-releasing hormone receptor (Homo sapiens) (UniProt P30968) (assay: Human gonadotropin-releasing hormone receptor (GnRHR) small molecule agonists, calcium flux assay in GnRHR-HEK293 cells (AID 1920063; note: nearly all actives have a fitted effect of over 35% in size)). Conditions: calcium flux fluorescence, agonist mode; series mostly up to 57.6 µM.
Gonadotropin-releasing hormone receptor (Homo sapiens), sequence (P30968 whole entry, looked up): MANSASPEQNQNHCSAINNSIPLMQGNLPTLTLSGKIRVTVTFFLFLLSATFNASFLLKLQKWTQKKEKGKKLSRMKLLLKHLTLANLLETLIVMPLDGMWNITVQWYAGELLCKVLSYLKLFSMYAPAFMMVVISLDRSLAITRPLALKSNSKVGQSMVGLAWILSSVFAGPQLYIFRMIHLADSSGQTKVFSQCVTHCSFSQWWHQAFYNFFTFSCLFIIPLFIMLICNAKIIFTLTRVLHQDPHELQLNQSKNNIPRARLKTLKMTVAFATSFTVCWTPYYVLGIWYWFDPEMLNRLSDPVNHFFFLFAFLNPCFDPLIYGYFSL
Excerpt: National Center for Advancing Translational Sciences [NCATS]
Division of Preclinical Innovation [DPI]
U.S. Environmental Protection Agency [EPA]
National Institutes of Environmental Health Sciences [NIEHS]
National Toxicology Program [NTP]
U.S. Food and Drug Administration [FDA]
Gonadotropin-releasing hormone receptor (GnRHR) is a G-protein-coupled receptor (GPCR) and acts (through phospholipase C) to increase intracellular inositol trisphosphate and then release intracellular calcium stores. Cell-based GnRHR-Hek293 calcium influx assay is using HEK293 cells that have been genetically engineered to express the human GnRHR, which activity can be measured by calcium signaling. A compound/drug can activate (agonist) GnRHR that can be monitored by levels of intracellular calcium.
GnRHR-HEK293 cells developed by Codex Corp contain human GnRHR reporter gene, which was stably integrated into HEK 293 cells. The compound activation can be detected by fluorescence intensity via calcium flux assay. This cell line has been used to screen the Tox21 10K compound library to identify GnRHR agonists.
GnRHR-Hek293 cells were dispensed at 1500cells/4uL/well in 1536-well black wall/clear bottom plates using a multidrop dispenser. After the assay plates were incubated at a 37 C/5% CO2 incubator for 18 hours, 4 uL of Calcium Dye Solution was added to each well. The plates were incubated at 37 C for 1 hour. For agonist mode, 23 nL of compounds dissolved in DMSO, positive controls or DMSO only was transferred to the assay plate by a pin tool station. The fluorescence intensity in the plates was measured using FDSS 7000EX kinetic plate reader with a filter set of Ex/Em=480/540 for 3 min at 1 sec intervals. Each test compound was measured at 15 concentrations and in triplicates.
In the case of `O=C(c1ccccc1)C(Cl)Cl`, the Potency is reported as “inactive”. `CCOC(=O)CC(=O)CCl` was tested, and the Potency was “inactive”. With `COc1cnc(OC)n2nc(NS(=O)(=O)c3c(OCC(F)F)cccc3C(F)(F)F)nc12` the Potency was “inactive”. In the case of `CC(=O)[C@H]1CC[C@H]2[C@@H]3CC[C@H]4C[C@H](O)CC[C@]4(C)[C@H]3C(=O)C[C@]12C`, the Potency is reported as “inactive”. `[C-]1=CC=CC1.[Cl][Zr+2][Cl].c1cc[cH-]c1` was tested, and the Potency was “inactive”. For `c1ccc2nc(N3CCNCC3)ccc2c1`, the Potency was “inactive”. For `CNC(=O)CSP(=O)(OC)OC`, the Potency was “inactive”. For `O=C(O)c1cc(I)cc(I)c1I`, the Potency was “inactive”. For `Clc1cccc(SC2CCNCC2)n1`, the Potency was “inactive”. With `CC1=C2C[C@H]3[C@@H](CC=C4C[C@@H](O)CC[C@@]43C)[C@@H]2CC[C@]12O[C@@H]1C[C@H](C)CN[C@H]1[C@H]2C` the Potency was “inactive”. For `O=C(NC(=O)c1cc(F)c(F)cc1Cl)Nc1cc(F)ccc1N1CCC(C(=O)O)CC1`, the Potency was “inactive”. With `ClCc1cccc(Cl)c1` the Potency was “inactive”. With `Cc1cc(C)c(C(=O)P(=O)(C(=O)c2c(C)cc(C)cc2C)c2ccccc2)c(C)c1` the Potency was “inactive”. With `O=C1OC(CCN2CCCCC2)OC1(c1ccccc1)c1ccccc1` (stereo not given) the Potency was “inactive”. In the case of `CCN1CCCC1CNC(=O)C(O)(c1ccccc1)c1ccccc1` (stereo not given), the Potency is reported as “inactive”. With `CC(C)(C)c1cc(O)ccc1O` the Potency was “inactive”. For `COP(=S)(OC)Oc1nc(Cl)c(Cl)cc1Cl`, the Potency was “inactive”. With `CC(Oc1cc(Cl)c(Cl)cc1Cl)C(=O)O` (stereo not given) the Potency was “inactive”. In the case of `CCC(C)Nc1c([N+](=O)[O-])cc(C(C)(C)C)cc1[N+](=O)[O-]` (stereo not given), the Potency is reported as “inactive”. In the case of `Cc1ncc(C[n+]2csc(CCO)c2C)c(N)n1`, the Potency is reported as “inactive”. For `COP(=S)(OC)Oc1c(Cl)cc(C)cc1Cl`, the Potency was “inactive”. `C[C@H](N)C(=O)c1ccccc1` was tested, and the Potency was “inactive”. `O=NN1CCN(N=O)CC1` was tested, and the Potency was “inactive”. For `O=[N+]([O-])C(Br)Br`, the Potency was “inactive”. In the case of `CC(C)[C@H](C(=O)OC(C#N)c1cccc(Oc2ccccc2)c1)c1ccc(OC(F)F)cc1` (stereo not given in full), the Potency is reported as “inactive”. `Cc1cc(C2CC2)nc(Nc2ccccc2)n1` was tested, and the Potency was “inactive”. In the case of `COC(=O)COc1ccc(Cl)cc1Cl`, the Potency is reported as “inactive”. For `CNC(=O)/C=C(\C)OP(=O)(OC)OC`, the Potency was “inactive”. In the case of `CCCC[N+]1(C)[C@@H]2CC(OC(=O)[C@H](CO)c3ccccc3)C[C@H]1[C@@H]1O[C@@H]12` (stereo not given in full), the Potency is reported as “inactive”. With `CCCCN(N=O)C(=N)N[N+](=O)[O-]` the Potency was “inactive”. `CN(C)S(=O)(=O)N(SC(F)(Cl)Cl)c1ccccc1` was tested, and the Potency was 38.9 µM (active). `COc1cccc(C(=O)NN(C(=O)c2cc(C)cc(C)c2)C(C)(C)C)c1C` was tested, and the Potency was “inactive”. With `O=NN(CCO)CCO` the Potency was “inactive”. `O=C(O)COc1ccc(Cl)cc1` was tested, and the Potency was “inactive”. For `CCC[N+](CCC)(CCC)CCC`, the Potency was “inactive”. `COP(=O)(OC)OC(Br)C(Cl)(Cl)Br` (stereo not given) was tested, and the Potency was “inactive”. For `FC(Cl)(Cl)C(F)(Cl)Cl`, the Potency was “inactive”. `CC(C)C(=O)Cl` was tested, and the Potency was “inactive”. For `ClCC(Cl)Cl`, the Potency was “inactive”. `CO/C=C(/C(=O)OC)c1ccccc1COc1cccc(C(F)(F)F)n1` was tested, and the Potency was “inactive”.
